From PubChem BioAssay (NCI)
The panel holds about 83,000 compounds, 20% with a hit somewhere; the sample as a whole holds those more often.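 For each line, cells grew in 96-well plates with the test compound present at a single concentration for 48 hours.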 Activity calls are given as the source filed them. Rule for the calls: active = growth percent below 10; inactive = the rest.

Experiments:
Experiment in all cases: NCI-60 one-dose screen, 48 h (100 = growth as untreated, 0 = no growth, -100 = all killed)
Details in all cases: 10 µM unless noted
DU-145 prostate = test system: DU-145 prostate
K-562 leukemia = test system: K-562 leukemia
MALME-3M melanoma = test system: MALME-3M melanoma
MDA-MB-231 breast = test system: MDA-MB-231 breast
SF-268 CNS = test system: SF-268 CNS
SF-295 CNS = test system: SF-295 CNS
SF-539 CNS = test system: SF-539 CNS
UACC-257 melanoma = test system: UACC-257 melanoma
M14 melanoma = test system: M14 melanoma
HCT-15 colon = test system: HCT-15 colon
HT29 colon = test system: HT29 colon
SNB-75 CNS = test system: SNB-75 CNS
SNB-19 CNS = test system: SNB-19 CNS
U251 CNS = test system: U251 CNS
PC-3 prostate = test system: PC-3 prostate
SK-MEL-5 melanoma = test system: SK-MEL-5 melanoma
LOX IMVI melanoma = test system: LOX IMVI melanoma
SK-MEL-28 melanoma = test system: SK-MEL-28 melanoma
UACC-62 melanoma = test system: UACC-62 melanoma

Measured: growth

Cn1c(COC(=O)NCCn2ccnc2)nc2c(N3CCOCC3)nc(-c3ccccc3)nc21
inactive: SF-295 CNS 18%
active: DU-145 prostate -89.9% | K-562 leukemia 4.31% | MALME-3M melanoma -93.9% | MDA-MB-231 breast -90.6% | SF-268 CNS -61.6% | SF-539 CNS -99.6% | UACC-257 melanoma -56.7% | M14 melanoma -72.5% | HCT-15 colon -51.3% | HT29 colon -12.1% | SNB-75 CNS -89.9% | SNB-19 CNS 8.21% | U251 CNS -61% | PC-3 prostate -74.7% | SK-MEL-5 melanoma -96% | LOX IMVI melanoma -88.9% | SK-MEL-28 melanoma -98.8%

O=C(O)CCCCCCCCCCCCCCC(=O)O
inactive: DU-145 prostate 106% | K-562 leukemia 109% | MALME-3M melanoma 101% | MDA-MB-231 breast 98.2% | SF-268 CNS 98.9% | SF-295 CNS 101% | SF-539 CNS 105% | UACC-257 melanoma 95.6% | M14 melanoma 107% | HCT-15 colon 104% | HT29 colon 104% | SNB-75 CNS 88.2% | SNB-19 CNS 99.1% | U251 CNS 93.7% | PC-3 prostate 92.6% | SK-MEL-5 melanoma 103% | UACC-62 melanoma 95.1% | LOX IMVI melanoma 98.6% | SK-MEL-28 melanoma 106%

CC(C)CCSc1nc(NNC(N)=O)c(C#N)c(-c2ccccc2)n1
inactive: DU-145 prostate 117% | K-562 leukemia 99.2% | MALME-3M melanoma 99.7% | MDA-MB-231 breast 99.6% | SF-268 CNS 101% | SF-295 CNS 96.9% | SF-539 CNS 94.8% | UACC-257 melanoma 102% | M14 melanoma 71.7% | HCT-15 colon 98.7% | HT29 colon 115% | SNB-75 CNS 97.6% | SNB-19 CNS 99.2% | U251 CNS 109% | PC-3 prostate 98.7% | SK-MEL-5 melanoma 104% | UACC-62 melanoma 98.1% | LOX IMVI melanoma 97.6% | SK-MEL-28 melanoma 104%

C#Cc1cccc(NC(=O)Nc2ccc(NC(=O)CCl)cc2)c1
inactive: DU-145 prostate 22.3% [8.25 µM] | SF-295 CNS 79.5% [8.25 µM] | UACC-257 melanoma 35.1% [8.25 µM] | SNB-19 CNS 32.4% [8.25 µM] | SK-MEL-28 melanoma 67.6% [8.25 µM]
active: K-562 leukemia 3.37% [8.25 µM] | MALME-3M melanoma -80.5% [8.25 µM] | MDA-MB-231 breast -72.6% [8.25 µM] | SF-268 CNS -82.9% [8.25 µM] | SF-539 CNS -99.6% [8.25 µM] | M14 melanoma 4.51% [8.25 µM] | HCT-15 colon -63.1% [8.25 µM] | HT29 colon -69.5% [8.25 µM] | SNB-75 CNS -27.9% [8.25 µM] | U251 CNS -72% [8.25 µM] | PC-3 prostate 8.79% [8.25 µM] | SK-MEL-5 melanoma -73.9% [8.25 µM] | UACC-62 melanoma -44.3% [8.25 µM] | LOX IMVI melanoma -74.9% [8.25 µM]

C(=N\Nc1ncc(-c2cc3cc4c(cc3o2)OCO4)s1)/c1c[nH]c2ccccc12
active: DU-145 prostate -41.3% | K-562 leukemia 4.08% | MALME-3M melanoma -45.6% | MDA-MB-231 breast -27% | SF-268 CNS -34.6% | SF-295 CNS -41.1% | SF-539 CNS -80% | UACC-257 melanoma 3.52% | HCT-15 colon 6.56% | SNB-75 CNS -0.264% | SNB-19 CNS 3.35% | U251 CNS -10% | PC-3 prostate 1.87% | SK-MEL-5 melanoma 5.79% | UACC-62 melanoma 1.76% | LOX IMVI melanoma -94%
inactive: M14 melanoma 16.6% | HT29 colon 23.2% | SK-MEL-28 melanoma 30.9%

COc1ccc(Cl)cc1NC(=O)c1c(NC(=O)C(F)(F)C(F)(F)F)sc2c1CCCCC2
inactive: DU-145 prostate 19.3% | K-562 leukemia 17.6% | HCT-15 colon 14.9% | SNB-19 CNS 14.5% | LOX IMVI melanoma 17.6% | SK-MEL-28 melanoma 23.3%
active: MALME-3M melanoma -24.5% | MDA-MB-231 breast -18.6% | SF-268 CNS 6.13% | SF-295 CNS -25.2% | SF-539 CNS 4.26% | UACC-257 melanoma -16.5% | M14 melanoma 0.83% | HT29 colon 3.87% | SNB-75 CNS -9.76% | U251 CNS 7.27% | PC-3 prostate 5.18% | SK-MEL-5 melanoma -58.3% | UACC-62 melanoma 6.99%

O=C(OCc1nc2nc(Cl)nc(N3CCOCC3)c2[nH]1)n1ccnc1
inactive: MALME-3M melanoma 11% | SF-295 CNS 95.2% | SNB-19 CNS 62.9% | SK-MEL-5 melanoma 20.1%
active: DU-145 prostate 9.47% | K-562 leukemia -7.19% | MDA-MB-231 breast -6.91% | SF-268 CNS 5.74% | SF-539 CNS -19.7% | UACC-257 melanoma -71% | M14 melanoma -37.6% | HCT-15 colon -35.2% | HT29 colon -55.2% | SNB-75 CNS -14.2% | U251 CNS 1.06% | PC-3 prostate -24.5% | UACC-62 melanoma -80.4% | LOX IMVI melanoma -77.1% | SK-MEL-28 melanoma -36.5%

FC(F)(F)Oc1cccc(-c2cc(NCCCCCCNc3cc(-c4cccc(OC(F)(F)F)c4)nc4ccc(N5CCCC5)cc34)c3cc(N4CCCC4)ccc3n2)c1
active: DU-145 prostate -5.9% | K-562 leukemia -48.7% | MALME-3M melanoma -96.2% | MDA-MB-231 breast -91.5% | SF-268 CNS -65.5% | SF-539 CNS 8.48% | UACC-257 melanoma -9.02% | M14 melanoma -84% | HCT-15 colon -57.5% | HT29 colon -27.7% | SNB-75 CNS -4.49% | SNB-19 CNS -68.3% | U251 CNS -90.2% | PC-3 prostate -22.2% | SK-MEL-5 melanoma -62.4% | UACC-62 melanoma -92.1% | LOX IMVI melanoma -71.1% | SK-MEL-28 melanoma -93.7%
inactive: SF-295 CNS 34.1%

COc1cc(/C=C/C(=O)c2c(C)oc3nc[nH]c(=O)c23)ccc1O
inactive: DU-145 prostate 116% | K-562 leukemia 111% | MALME-3M melanoma 103% | MDA-MB-231 breast 106% | SF-268 CNS 99.6% | SF-295 CNS 99.3% | SF-539 CNS 97.5% | UACC-257 melanoma 96.6% | M14 melanoma 99.6% | HCT-15 colon 98.1% | HT29 colon 108% | SNB-75 CNS 84.4% | SNB-19 CNS 97.3% | U251 CNS 103% | PC-3 prostate 103% | SK-MEL-5 melanoma 101% | UACC-62 melanoma 96.5% | LOX IMVI melanoma 97.7% | SK-MEL-28 melanoma 101%

COc1cc(C2CC(c3cccc(Nc4ccncc4)c3)=NN2c2ccc(Cl)cc2)cc(OC)c1OC (centres undefined)
active: DU-145 prostate -17.5% | K-562 leukemia -0.526% | MALME-3M melanoma -85.2% | SF-295 CNS -55.1% | UACC-257 melanoma -6.07% | HCT-15 colon -36.4% | HT29 colon -30.3% | U251 CNS -53.2% | PC-3 prostate -22% | SK-MEL-5 melanoma -50.7% | LOX IMVI melanoma -88.8% | SK-MEL-28 melanoma -83.2%
inactive: MDA-MB-231 breast 24.8% | SF-268 CNS 44.5% | SF-539 CNS 68.3% | M14 melanoma 101% | SNB-75 CNS 26.1% | SNB-19 CNS 57.9% | UACC-62 melanoma 91.1%

Cc1ccc(C2CC(c3cccc(Nc4ccncc4)c3)=NN2c2ccccc2)cc1 (centres undefined)
active: DU-145 prostate -72.2% | K-562 leukemia -15.6% | MALME-3M melanoma -92.8% | MDA-MB-231 breast -87.9% | SF-268 CNS -73.1% | SF-295 CNS -91.3% | SF-539 CNS -96.9% | UACC-257 melanoma -55.7% | M14 melanoma -49.8% | HCT-15 colon -82.6% | HT29 colon -42% | SNB-75 CNS -95.6% | SNB-19 CNS -76.8% | U251 CNS -54.1% | PC-3 prostate -66.7% | SK-MEL-5 melanoma -94.1% | UACC-62 melanoma -94.9% | LOX IMVI melanoma -100% | SK-MEL-28 melanoma -98.9%

CN1CCN(c2cnc(C(=O)Nc3cc(F)cc4cccnc34)cn2)CC1
inactive: DU-145 prostate 72.3% | K-562 leukemia 16.9% | MALME-3M melanoma 42.2% | MDA-MB-231 breast 33.4% | SF-268 CNS 93.7% | SF-295 CNS 94.3% | SF-539 CNS 71.8% | UACC-257 melanoma 44.8% | M14 melanoma 51.4% | HCT-15 colon 30.8% | HT29 colon 42.6% | SNB-75 CNS 95.2% | SNB-19 CNS 87.4% | U251 CNS 79.9% | PC-3 prostate 21.4% | SK-MEL-5 melanoma 89.2% | UACC-62 melanoma 95.3% | LOX IMVI melanoma 59.6% | SK-MEL-28 melanoma 67.8%

COc1ccccc1/C=N/NC1=NC2C(N1)N(C)C(=O)N2C (centres undefined)
inactive: DU-145 prostate 112% | K-562 leukemia 99.5% | MALME-3M melanoma 93.6% | MDA-MB-231 breast 99.8% | SF-268 CNS 101% | SF-295 CNS 104% | SF-539 CNS 97.6% | UACC-257 melanoma 98.3% | M14 melanoma 99.7% | HCT-15 colon 104% | HT29 colon 111% | SNB-75 CNS 83.4% | SNB-19 CNS 104% | U251 CNS 99.2% | PC-3 prostate 95.4% | SK-MEL-5 melanoma 100% | UACC-62 melanoma 100% | LOX IMVI melanoma 99.5% | SK-MEL-28 melanoma 103%

CCN(CC)CCCC(C)Nc1cc(-c2cccc(OC(F)(F)F)c2)nc2ccc(N3CCCC3)cc12 (centres undefined)
active: K-562 leukemia -46.5% | MALME-3M melanoma -93% | MDA-MB-231 breast -50.3% | SF-539 CNS -91.7% | UACC-257 melanoma -81.1% | M14 melanoma -81.9% | HCT-15 colon -14.1% | HT29 colon -24.1% | U251 CNS -58.4% | SK-MEL-5 melanoma -98.1% | UACC-62 melanoma -86.5% | LOX IMVI melanoma -80.5% | SK-MEL-28 melanoma -93%
inactive: DU-145 prostate 37% | SF-268 CNS 26% | SF-295 CNS 28.3% | SNB-75 CNS 66.5% | SNB-19 CNS 24.2% | PC-3 prostate 14.3%

Fc1ccc(C2CC(c3cccc(Nc4ccncc4)c3)=NN2c2ccccc2)cc1 (centres undefined)
active: K-562 leukemia 0.671% | MALME-3M melanoma -5.72% | HCT-15 colon 2.73% | HT29 colon 0.645% | SK-MEL-28 melanoma -57%
inactive: DU-145 prostate 44.1% | MDA-MB-231 breast 64.3% | SF-268 CNS 73.1% | SF-295 CNS 73.4% | SF-539 CNS 69.7% | UACC-257 melanoma 37.8% | M14 melanoma 98.8% | SNB-75 CNS 68.2% | SNB-19 CNS 79% | U251 CNS 18.9% | PC-3 prostate 40.6% | SK-MEL-5 melanoma 76.4% | UACC-62 melanoma 88.8% | LOX IMVI melanoma 29.8%
